39 compounds from PubChem BioAssay (NCI) can be followed below.

Each structure is given as a SMILES string. Values joined by “and” are separate entries in the source; they are usually repeats but may differ in a detail not shown here. Identical values can stand only once. The panel holds about 83,000 compounds, 20% with a hit somewhere; the sample as a whole holds those more often.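 Note: values are percent growth. 100 is the growth of untreated cells, values between 100 and 0 indicate rising inhibition; between -100 and 0 indicates cell death.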 Unmarked numbers belong to inactive results. Active and inactive are the calls of the source. The calls were made as follows: active = growth percent below 10; inactive = the rest.

This assay relates to MDA-MB-468 breast. In words: NCI-60 one-dose screen, 48 h (100 = growth as untreated, 0 = no growth, -100 = all killed). The note with it: 10 µM unless noted.
As to `COc1ccc(C2c3sc4ccc(C)cc4c3Oc3nc(N)nc(N)c32)cc1` (centres undefined), the growth is 79.8%.
Next, `COc1ccc(-c2ccc(-c3ccc(C(=N)N)cn3)o2)cc1Cl`: -9.43% (active).
Next, `Cc1cc(N=C2NC(=O)S/C2=C\c2ccc(F)cc2)n[nH]1`: -5.57% (active); `Cn1cc(-c2nnc(N)nc2-c2c[nH]c3ccccc23)c2cc(Br)cnc21`: -3.61% (active); `O=C(CC(=O)Nc1ccc(Oc2ncnc3scc(Nc4n[nH]c(=S)s4)c23)cc1)Nc1ccc(Cl)cc1`: -18.5% (active).
Then `O=C1NC2C=CC=CC2/C1=C1/SC(=S)N(C2CC(=O)N(c3ccc(Br)cc3)C2=O)C1=O` (centres undefined), with 84.2%; and `CC1(C)CC(=O)C2=C(C1)N(Cc1ccc(C(=O)O)cc1)C1=C(C(=O)CC(C)(C)C1)C2c1ccc(Cl)cc1`, with 103%.
On to `CCOC(=O)c1cc(C#N)n2ncc3ccccc3c12`, for which the growth is 87.9%.
Take `Cc1ccc2c(c1)C(=O)/C(=C/c1ccc([N+](=O)[O-])cc1)S2`: the growth was 84%.
Next, `O=C(Nc1ccc(OCc2ccc(Cl)cc2)cc1)Nc1ccc(Cl)c(C(F)(F)F)c1`: -15.2% (active).
Next, `Cn1cc(-c2nc(N)nnc2-c2c[nH]c3ccccc23)c2cc(Br)cnc21`: -9.99% (active).
Next, `O=C(CSc1nc2ccccc2c(=O)n1-c1ccc(Cl)cc1)Nc1ccc(-c2nc3ccccc3[nH]2)cc1`: -41.7% (active).
For the compound `Cc1ccc2c(c1)C(=O)/C(=C/c1c[nH]c3ccccc13)S2`, the growth is 17.8%.
Then `COc1cccc(O)c1/C=C1\SCc2cc3c(OC)cccc3[o+]c21`, with 112%; and `COc1cc(C2CC(c3ccc(Oc4ccc(Cl)cc4)cc3)=NN2c2nc(-c3ccc(Cl)cc3)c(C#N)c(N3CCOCC3)n2)cc(OC)c1OC` (centres undefined), with 107%.
Then `CCCCNC(=O)Oc1ccc(/C(=C(/C)Cc2ccc(OC)cc2)c2ccc(OCCN(CC)CC)cc2)cc1`, with 76.3%; and `O=C(Nc1ccc(OCC(=O)c2ccc(Cl)cc2)cc1)Nc1ccc(Cl)c(C(F)(F)F)c1`, with 26%.
As for `Cc1ccc2sc3c(c2c1)Oc1nc[nH]c(=O)c1C3c1cccc(F)c1` (centres undefined), the growth is 78%.
Next, `Cc1cc(N=C2NC(=O)/C(=C/c3cc(C(C)(C)C)c(O)c(C(C)(C)C)c3)S2)n[nH]1`: -0.214% (active).
Then `CCCCn1c(=O)c2c(nc3n2CCCN3CCc2ccc(OCC(=O)NCCN(CC)CC)cc2)n(CCCC)c1=O`, with 43.7%; and `COc1ccc(C2c3sc4ccc(C)cc4c3Oc3nc[nH]c(=O)c32)cc1` (centres undefined), with 61.3%; and `COc1cccc(C(=O)CSc2nc(-c3ccc(OCc4ccccc4)c(OC)c3)c(C#N)c(=O)[nH]2)c1`, with 88.4%.
Next, `CN1CCN(c2ccc3nc(-c4[nH]ncc4Nc4ncnc5c4OCCCN5)[nH]c3c2)CC1`: -76.3% (active).
For the compound `Cc1ccc(COc2ccc(NC(=O)Nc3ccc(Cl)c(C(F)(F)F)c3)cc2)cc1`, the growth was -14.4% (active).
Next, `Nc1cc(-c2ccc(Cl)cc2)nn1-c1nc(-c2ccc(Br)cc2)cs1`: 99.4%; `O=C(O)CCN1C(=O)/C(=C/C=C/c2ccc([N+](=O)[O-])o2)SC1=S`: -77.8% (active).
Then `CC(C)(C)c1cc(/C=C2\S/C(=N/c3ncn[nH]3)NC2=O)cc(C(C)(C)C)c1O`, with 9.25% (active); and `Cn1cc(/C=C(/SS/C(=C/c2cn(C)c3cccc(C(=O)O)c23)C(=O)O)C(=O)O)c2c(C(=O)O)cccc21`, with 103%; and `Cc1ccc(C(SCC(N)C(=O)O)(c2ccccc2)c2ccc(C)cc2)cc1` (centres undefined), with -1.71% (active).
Then `CC(C)C1C2=C(NCCN1C(=O)Cc1ccccc1)C(C)(C)N(Cc1ccccc1)C2=O` (centres undefined), with 95.5%.
As for `COc1ccc(C(=O)COc2ccc(NC(=O)Nc3ccccc3)cc2)cc1`, the growth is 80.9%.
Next, `CCn1c(SCC(=O)Nc2ccc(-c3nc4ccccc4[nH]3)cc2)nc2ccccc2c1=O`: -81% (active); `O=C(Nc1ccc(OCc2ccc(F)cc2)cc1)Nc1ccc(Cl)c(C(F)(F)F)c1`: -8.31% (active); `O=C(CC(=O)Nc1ccc(Oc2ncnc3scc(Nc4n[nH]c(=S)s4)c23)cc1)Nc1ccc(Br)cc1`: 120%.
Then `COc1ccc(C(=O)COc2ccc(NC(=O)Nc3ccc(Cl)c(C(F)(F)F)c3)cc2)cc1`, with -15.1% (active).
Next, `O=C(Nc1ccc(Oc2ncnc3scc(Nc4n[nH]c(=S)s4)c23)cc1)C1(C(=O)Nc2cccc(C(F)(F)F)c2)CC1`: -10.1% (active).
In the case of `O=C1NC(=S)S/C1=C\c1cn(-c2ccccc2)nc1-c1ccc([N+](=O)[O-])cc1`, the growth is -8.61% (active).
Consider `O=C(O)C(Cc1ccc(OS(=O)(=O)Cc2ccccc2)cc1)NS(=O)(=O)Cc1ccccc1` (centres undefined), for which the growth was 105% and 117%.
For `Nc1nc2c(c3cnccc13)C(c1cccc(Br)c1)Cc1cnccc1-2` (centres undefined), the growth is -16.1% (active).
